Laboratory results published in PubChem BioAssay (EPA / NIEHS).
Records with an inconclusive call do not appear. Active and inactive are the calls of the source. The calls were made as follows: active = hit-call score of the fitted dose curve at least 0.9, where 1 is the maximum; inconclusive = response in the unintended direction; inactive = score below 0.9.

What was measured:
[1] = TOX21_p53_BLA_p5_viability: Viability Assessment in the Tox21 HCT-116 p53 Agonism Beta-lactamase Assay, Phase 5 (AID 2283600)
Procedure, shortened: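 After the 460/530 nm beta-lactamase measurement, the wells received an ATP-detection luciferase reagent; signal was read 30 min later at RT. Compound treatment lasted 16 h on cells pre-incubated 5 h post-seeding.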

[2] = Tanguay_ZF_120hpf_MORT_legacy: (Legacy) Oregon State University Tanguay Lab 120 Hour Post-fertilization zebrafish Assay for Mortality (AID 2283633)
Procedure, shortened: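 Static waterborne exposure from 6 to 120 hpf at 28C of single dechorionated wild-type (5D) embryos per well, 0.64% DMSO final. Death recorded present/absent by brightfield at 24 and 120 hpf.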

[3] = Tanguay_ZF_120hpf_EYE_legacy: (Legacy) Oregon State University Tanguay Lab 120 Hour Post-fertilization zebrafish Assay for Eye Malformation (AID 2283636);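 also: binary presence or absence of eye malformation scored by brightfield in 120 hpf larvae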
Procedure, shortened: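 Dechorionated wild-type Tropical 5D zebrafish embryos were exposed statically from 6 hpf, one per well, to 120 hpf at 28C in sealed, foil-covered plates with 0.64% DMSO. Eye malformation was scored present/absent by brightfield microscopy against DMSO controls.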

[4] = Tanguay_ZF_120hpf_SNOU_legacy: (Legacy) Oregon State University Tanguay Lab 120 Hour Post-fertilization zebrafish Assay for Snout Malformation (AID 2283637)
Procedure, shortened: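 Tropical 5D wild-type zebrafish embryos, dechorionated with pronase at 4 hpf, were exposed singly from 6 hpf to 120 hpf statically at 28C in 0.64% DMSO. Snout malformation was scored present/absent by brightfield microscopy, fitted against DMSO.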

[5] = Tanguay_ZF_120hpf_JAW_legacy: (Legacy) Oregon State University Tanguay Lab 120 Hour Post-fertilization zebrafish Assay for Jaw Malformation (AID 2283638)
Procedure, shortened: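 Binary jaw-malformation call at 120 hpf by brightfield microscopy. Embryos (Tropical 5D strain, chorion removed at 4 hpf) were dosed statically at 6 hpf, one per well, at 28C with 0.64% DMSO. Embryos that died were not scored.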

[6] = Tanguay_ZF_120hpf_OTIC_legacy: (Legacy) Oregon State University Tanguay Lab 120 Hour Post-fertilization zebrafish Assay for Otic Vesicle Malformation (AID 2283639)
Procedure, shortened: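 Tropical 5D wild-type zebrafish embryos statically exposed in 0.64% DMSO at 28C until 120 hpf; 5uM trimethyltin chloride as positive control. Otic vesicle malformation scored present/absent by brightfield; dead embryos not scored; gain fitted versus DMSO.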

[7] = Tanguay_ZF_120hpf_PE_legacy: (Legacy) Oregon State University Tanguay Lab 120 Hour Post-fertilization zebrafish Assay for Pericardial Edema (AID 2283640)
Procedure, shortened: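 Scoring was binary, by brightfield microscopy at 120 hpf, and skipped where mortality occurred. Wild-type embryos were kept under sealed, foil-covered static exposure at 28C in 0.64% (vol/vol) DMSO.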

[8] = Tanguay_ZF_120hpf_CFIN_legacy: (Legacy) Oregon State University Tanguay Lab 120 Hour Post-fertilization zebrafish Assay for Caudal Fin Malformation (AID 2283649)
Procedure, shortened: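 Binary brightfield scoring of caudal fin defects at 120 hpf after static, light-shielded exposure at 28C from 6 hpf. Tropical 5D embryos, chorion removed with pronase at 4 hpf, final DMSO 0.64%.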

[9] = Tanguay_ZF_120hpf_PIG_legacy: (Legacy) Oregon State University Tanguay Lab 120 Hour Post-fertilization zebrafish Assay for Pigmentation Malformation (AID 2283650)
Procedure, shortened: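 Tropical 5D wild-type zebrafish embryos, dechorionated with pronase at 4 hpf, were exposed singly from 6 hpf to 120 hpf statically at 28C in sealed, dark plates with 0.64% DMSO; pigmentation scored present/absent by brightfield microscopy, fitted against DMSO.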

[10] = Tanguay_ZF_120hpf_CIRC_legacy: (Legacy) Oregon State University Tanguay Lab 120 Hour Post-fertilization zebrafish Assay for Circulatory Malformation (AID 2283651)
Procedure, shortened: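 Dechorionated wild-type 5D zebrafish embryos, one per well, statically exposed from 6 to 120 hpf at 28C with 0.64% DMSO; circulatory malformation scored present/absent by brightfield microscopy at 120 hpf, dead embryos excluded.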

[11] = Tanguay_ZF_120hpf_TRUN_legacy: (Legacy) Oregon State University Tanguay Lab 120 Hour Post-fertilization zebrafish Assay for Truncated Body (AID 2283655)
Procedure, shortened: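 Binary presence/absence of truncated body is recorded at 120 hpf by brightfield, with non-mortality endpoints skipped after death. Exposure is static from 6 hpf in sealed dark plates at 28C, using dechorionated wild-type zebrafish, 0.64% DMSO.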

[12] = Tanguay_ZF_120hpf_YSE_legacy: (Legacy) Oregon State University Tanguay Lab 120 Hour Post-fertilization zebrafish Assay for Yolk Sac Edema (AID 2283634)
Procedure, shortened: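 Presence or absence of yolk sac edema was recorded at 120 hpf in surviving larvae. These were wild-type Tropical 5D embryos, chorion removed at 4 hpf, held in static exposure at 28C from 6 hpf with 0.64% DMSO vehicle.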

[13] = Tanguay_ZF_120hpf_SWIM_legacy: (Legacy) Oregon State University Tanguay Lab 120 Hour Post-fertilization zebrafish Assay for Swim Bladder Malformation (AID 2283654);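 also: swim bladder malformation in each larva scored yes or no under brightfield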
Procedure, shortened: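 Dechorionated Tropical 5D wild-type embryos, placed singly from 6 hpf, were statically exposed at 28C to 120 hpf with 0.64% DMSO final; swim bladder malformation was scored present/absent by brightfield microscopy, gain of signal relative to DMSO controls.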

[14] = Tanguay_ZF_120hpf_SOMI_legacy: (Legacy) Oregon State University Tanguay Lab 120 Hour Post-fertilization zebrafish Assay for Somite Malformation (AID 2283647)
Procedure, shortened: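 Binary somite-defect scoring at 120 hpf, omitted for embryos that died, in wild-type (Tropical 5D) zebrafish with chorion removed by pronase at 4 hpf; static exposure began 6 hpf, single embryos per well, 28C, 0.64% DMSO; fitted positive versus DMSO.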

[15] = Tanguay_ZF_120hpf_AXIS_legacy: (Legacy) Oregon State University Tanguay Lab 120 Hour Post-fertilization zebrafish Assay for Body Axis Malformation (AID 2283635)
Procedure, shortened: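 Binary scoring of axis defects at 120 hpf under brightfield, fitted positive versus DMSO. Tropical 5D embryos, chorion removed by pronase at 4 hpf, were singly exposed in sealed, dark plates at 28C from 6 hpf; DMSO 0.64% final.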

[16] = molecular target: Cellular tumor antigen p53 (Homo sapiens) (UniProt P04637); test: TOX21_p53_BLA_p4_ratio: Tox21 HCT-116 p53 Agonism Beta-lactamase Assay, Ratio, Phase 4 (AID 2283601)
Procedure, shortened: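 HCT116 cells carrying an inducible beta-lactamase reporter were plated at 4000 cells/well, rested 5 h, then exposed to compounds in DMSO (217-fold dilution) for 16 h at 37C. CCF4-AM substrate was loaded 2 h at room temperature; 460/530 nm emission ratio scored gain-of-signal versus DMSO.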

[17] = Tanguay_ZF_120hpf_PFIN_legacy: (Legacy) Oregon State University Tanguay Lab 120 Hour Post-fertilization zebrafish Assay for Pectoral Fin Malformation (AID 2283648);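 also: each larva judged yes or no for fin defect by brightfield with dead larvae skipped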
Procedure, shortened: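 Tropical 5D wild-type embryos, dechorionated with pronase at 4 hpf, were placed singly in wells at 6 hpf and statically exposed until 120 hpf at 28C, sealed and dark, with 0.64% (vol/vol) final DMSO; pectoral fin malformation scored present/absent.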

[18] = Tanguay_ZF_120hpf_BRAI_legacy: (Legacy) Oregon State University Tanguay Lab 120 Hour Post-fertilization zebrafish Assay for Brain Malformation (AID 2283641)
Procedure, shortened: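 Binary brightfield scoring of brain malformation at 120 hpf in Tropical 5D larvae held under static exposure at 28C (0.64% v/v DMSO), non-mortality endpoints skipped if dead. Positive control: 5uM trimethyltin chloride; fit versus DMSO.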

Measured: outcome

Chain of Cellular tumor antigen p53 (Homo sapiens) (P04637 whole entry, looked up): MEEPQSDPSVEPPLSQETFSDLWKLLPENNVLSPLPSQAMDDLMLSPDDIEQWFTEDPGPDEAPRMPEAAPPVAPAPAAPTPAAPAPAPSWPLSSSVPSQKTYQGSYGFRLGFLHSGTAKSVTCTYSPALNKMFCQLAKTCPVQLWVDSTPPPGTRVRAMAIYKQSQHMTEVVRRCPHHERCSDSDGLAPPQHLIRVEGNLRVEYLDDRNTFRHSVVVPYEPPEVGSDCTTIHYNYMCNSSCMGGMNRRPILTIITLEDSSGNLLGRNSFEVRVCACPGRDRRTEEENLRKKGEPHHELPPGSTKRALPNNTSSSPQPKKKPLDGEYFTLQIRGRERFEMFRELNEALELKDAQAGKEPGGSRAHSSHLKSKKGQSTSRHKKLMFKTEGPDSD

Cc1cc(O)ccc1Cl
not listed: [12] | [13] | [14] | [15] | [16] | [17] | [18]
inactive: all other assays above

N#Cc1ccc(N(CC(N)=O)CC(F)(F)F)cc1C(F)(F)F
not listed: [10] | [14] | [15] | [16] | [17] | [18]
inactive: all other assays above

Oc1ccc(Cl)cc1Cl
not listed: [10] | [12] | [15] | [16] | [17] | [18]
inactive: all other assays above

CN(C)c1nc(=O)n(C2CCCCC2)c(=O)n1C
inactive: [2] | [12] | [15] | [3] | [4] | [6] | [7] | [8] | [10] | [11]

Clc1ccc(C(Cl)(Cl)Cl)cc1
not listed: [1] | [4] | [6] | [8] | [10] | [17] | [18]
inactive: all other assays above

O=C(NC(=O)c1cc(F)c(F)cc1Cl)Nc1cc(F)ccc1N1CCC(C(=O)O)CC1
not listed: [1] | [15] | [18]
inactive: all other assays above

CC(c1ccc(O)cc1)(c1ccc(O)cc1)c1ccc(O)cc1
not listed: [7] | [15] | [16] | [17]
inactive: all other assays above

CCCCCCCCOC(=O)c1ccccc1C(=O)OCCCCCCCC
not listed: [15] | [16] | [17] | [18]
inactive: all other assays above

CCC(C)(CC)c1cc(NC(=O)c2c(OC)cccc2OC)on1
not listed: [1] | [9] | [10] | [15] | [16] | [17] | [18]
inactive: all other assays above

Cc1ccccc1O
not listed: [1] | [15] | [17] | [18]
inactive: all other assays above

C1CC2OC2CC1C1CO1 (stereo not given)
not listed: [7] | [12] | [15] | [16] | [17] | [18]
inactive: all other assays above

CN(C)CCO
not listed: [15] | [16] | [18]
inactive: all other assays above

O=S(=O)(O)C(F)(F)C(F)(F)C(F)(F)C(F)(F)C(F)(F)C(F)(F)F
not listed: [1] | [7] | [8] | [15] | [16] | [17] | [18]
inactive: all other assays above

Cc1cc2c3c(c1)C(c1ccccc1)=N[C@@H](NC(=O)c1ccncc1)C(=O)N3CC2
not listed: [1] | [10] | [13] | [17] | [18]
inactive: all other assays above

CCCCCCOC(=O)c1ccccc1C(=O)OCCCCCC
not listed: [6] | [8] | [13] | [15] | [16] | [17] | [18]
inactive: all other assays above

CCOCCOC(C)=O
not listed: [2] | [3] | [15] | [16] | [17]
inactive: all other assays above

ClC(Cl)=C(c1ccc(Cl)cc1)c1ccc(Cl)cc1
not listed: [6] | [9] | [15] | [16] | [17] | [18]
inactive: all other assays above

CCOP(=S)(OCC)SCSC(C)(C)C
inactive: [2] | [12] | [3] | [4] | [6] | [7] | [14] | [9] | [10]
